From PubChem BioAssay AID1850 (Southern Research Specialized Biocontainment Screening …, 2009) come the findings set out here.

Usually inhibition stands for the drop in the measured response relative to a control, in per cent.

The whole screen tested about 310,000 compounds, of which about 1,000 (0.32%) were called active. How the calls were made is not given here. The list is a sample of the results. Measured potencies and affinities stand elsewhere.

The test is described as follows: Inhibition of PhoP regulon, Salmonella typhi GFP reporter cells, confirmation, 4 h (AID 1850).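 Further: 0% = induced wells with vehicle and 100% = uninduced wells.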 To be noted: Salmonella Typhi PhoP-promoter GFP reporter, fluorescence, at 50 µM, active compounds read high.
For the compound `CCOCCOC(=O)c1ccc(-n2cncn2)nc1`, the inhibition is 19.6% (inactive).

In the case of `Cn1c(NC(=O)CC2CCCCC2)cc(=O)n(C)c1=O`, the inhibition was -13.1% (inactive).

Consider `C/C(=N\Nc1nc2ccccc2[nH]1)c1ccc2c(c1)OCCO2`, for which the inhibition was 11.8% (inactive).

As to `COc1ccc(Br)cc1C(=O)NC(=S)Nc1c(C)n(C)n(-c2ccccc2)c1=O`, the inhibition is 14.4% (inactive).

For `CC1(c2ccccc2)NC(=O)N(CC(=O)NCCC2=CCCCC2)C1=O` (centres undefined), the inhibition was 0.28% (inactive).

As to `CNC[C@H](CC1CCCCC1)NC[C@H](CO)NCC1(c2ccccc2)CC1`, the inhibition was -8.16% (inactive).

For the compound `CCC[C@@H](CN[C@@H](CNC)C(C)C)NCCCCc1ccccc1`, the inhibition was 16.7% (inactive).

Regarding `O=C(CC12CC3CC(CC(C3)C1)C2)NC(Cc1ccccc1)C(=O)O` (centres undefined), the inhibition was -9.42% (inactive).

Turning to `CNC[C@H](CC1CCCCC1)NC[C@H](CO)NCCc1cccc(C(F)(F)F)c1`, the inhibition is 10.8% (inactive).

As to `CNC[C@H](CC1CCCCC1)NC[C@H](NCCC1CCCC1)[C@H](C)O`, the inhibition is 22.8% (inactive).

Take `CCC[C@@H](CNC)NC[C@H](Cc1ccccc1)NCCCCc1ccccc1`: the inhibition is 3.99% (inactive).

`CC(C)n1nc(C(=O)OCC(=O)N(C)C2CCS(=O)(=O)C2)c2ccccc2c1=O` (centres undefined): the inhibition was -1.06% (inactive).

On to `COCCn1c(SCc2cccc(F)c2)nc2cc(C(=O)OC)ccc2c1=O`, for which the inhibition is 6.64% (inactive).

Turning to `O=C(c1cc(-c2cccc(O)c2)on1)N1CCCCCC1`, the inhibition is 14.9% (inactive).

`CN(C)S(=O)(=O)c1cccc(NC(=O)COc2ccc(C(=O)c3ccccc3)cc2)c1`: the inhibition is -35.4% (inactive).

For the compound `COc1ccc(CCn2c(-n3nc(C)cc3C)nc3c2c(=O)[nH]c(=O)n3C)cc1`, the inhibition was 0.46% (inactive).

For `O=C(NCC(=O)N1CCCCC1)c1ccc(Br)o1`, the inhibition was 20.3% (inactive).

As to `N#C/C(=N\Nc1ccc(S(=O)(=O)N2CCOCC2)cc1)C(N)=S`, the inhibition was 6.96% (inactive).

`O=C(Nc1ccc(SC(F)F)cc1)C1CC(=O)N(Cc2ccccc2)C1` (centres undefined): the inhibition was 17.5% (inactive).

Regarding `OCC1(Cc2ccc(Cl)cc2)CCN(Cc2ccc(F)c(F)c2)CC1`, the inhibition is 1.77% (inactive).

In the case of `CCn1c(=O)n(CC)c2cc(NC(=O)c3ccccc3Cl)ccc21`, the inhibition is -4.48% (inactive).

For `C/C(CC(=O)Nc1ccc2c(c1)OCO2)=N\NC(=O)OC(C)(C)C`, the inhibition was 1.68% (inactive).

On to `Cc1ccc(C(=O)Nc2cccc(NC(=O)c3cccs3)c2)c(C)c1`, for which the inhibition was -6.14% (inactive).

`Cc1cc(C)c(S(=O)(=O)NCCCn2ccnc2)c(C)c1`: the inhibition was -3.5% (inactive).

On to `CCCCC[n+]1cccc2c3ccccc3ccc21`, for which the inhibition was 0.18% (inactive).

On to `CCCCCCCCCCCCCCCC[n+]1cccc2ccccc21`, for which the inhibition was -4.68% (inactive).

For the compound `COc1ccc(-c2c[n+](CC(=O)N3c4ccccc4Sc4ccccc43)c3n2CCC3)cc1`, the inhibition was 18.6% (inactive).

For the compound `O=C(C[n+]1cc(-c2ccc(F)cc2)n2c1CCC2)N1c2ccccc2Sc2ccccc21`, the inhibition was -2.79% (inactive).

For `Cc1ccc(-c2c[n+](CC(=O)N3c4ccccc4Sc4ccccc43)c3n2CCC3)cc1`, the inhibition is 6.09% (inactive).

With `O=C(C[n+]1cc(-c2ccccc2)n2c1CCC2)N1c2ccccc2Sc2ccccc21`, the inhibition is 13.9% (inactive).

Regarding `CC/C(=N\NC(=O)c1ccncc1)C12CC3CC(CC(C3)C1)C2`, the inhibition was 8.69% (inactive).

Regarding `CCOC(=O)N1CCC(=NNC(=O)COc2ccc(C#N)cc2)CC1`, the inhibition was -4.18% (inactive).

Take `COc1ccc(OC)c(CCNC(=O)c2sc3nc4n(c(=O)c3c2C)CCC4)c1`: the inhibition was 4.26% (inactive).

Consider `Cc1occc1C(=O)N/N=C/c1ccc(Br)s1`, for which the inhibition is 1.4% (inactive).

Consider `Cc1ccc(/C=N/NC(=O)c2ccoc2C)s1`, for which the inhibition was 0.98% (inactive).

On to `CC(/C=N\NC(=O)CN1CCN(S(=O)(=O)c2ccc(C)cc2)CC1)=C\c1ccccc1`, for which the inhibition was -12% (inactive).

With `CCOC(=O)[C@H]1[C@H]2COc3ccccc3[C@@H]2N2C(=O)c3ccccc3NC(=O)[C@@]12C`, the inhibition is -4.39% (inactive).

Take `CCCOc1ccc(-c2nc(N3CCN(C)CC3)c3ccccc3n2)cc1`: the inhibition was 9.86% (inactive).

`O=C(O)COc1ccccc1C(Nc1ccccn1)c1cc(Cl)c2cccnc2c1O` (centres undefined): the inhibition was -6.17% (inactive).

Regarding `O=C(NC(c1ccccc1)c1cc(Cl)c2cccnc2c1O)c1cccnc1` (centres undefined), the inhibition is -1.98% (inactive).

For the compound `CC(=O)c1ccc(OCC(O)CN2CCN(CCO)CC2)cc1` (centres undefined), the inhibition was -2.27% (inactive).

Take `O=C(COC(=O)CCCN1C(=O)c2cccc3cccc(c23)C1=O)Nc1cccc(C(F)(F)F)c1`: the inhibition was -5.09% (inactive).

Take `Cc1ccc(OCCCNC2CCCC2)cc1`: the inhibition was 2.57% (inactive).

For `CCOc1ccc(OCCNC2CCCC2)cc1`, the inhibition was 6.72% (inactive).

With `COCc1cc(CN2CCCC2)c(O)c2ncccc12`, the inhibition is -3.73% (inactive).

Consider `Oc1c(CN2CCN(c3ccccc3)CC2)cc(Br)c2cccnc12`, for which the inhibition is -1.71% (inactive).

Regarding `O=C(Oc1c(CN2CCOCC2)cc(Cl)c2cccnc12)c1ccccc1Cl`, the inhibition was 4.13% (inactive).

For `O=C(Oc1c(CN2CCOCC2)cc(Cl)c2cccnc12)c1cccs1`, the inhibition was -0.05% (inactive).

Consider `O=C(Nc1ccc(-c2nc3cccnc3s2)cc1)c1cccnc1Cl`, for which the inhibition was 16.9% (inactive).

Regarding `CC(=O)Nc1ccc(S(=O)(=O)N2CCN(c3cc(C)nc4ncnn34)CC2)cc1`, the inhibition is -16.9% (inactive).

As for `CC(=O)Nc1cccc(NC(=S)Nc2ccc(F)cc2F)c1`, the inhibition was 4.43% (inactive).

With `O=C(Nc1ccccc1)Nc1ccc(F)cc1F`, the inhibition was -5.6% (inactive).

As for `CN(C)CCN(C(=O)C1=COCCO1)c1nc2ccc(F)cc2s1`, the inhibition was -3.62% (inactive).

As for `CCOc1ccc2nc(N(CCCN(C)C)C(=O)c3ccc4c(c3)CCCC4)sc2c1`, the inhibition is 2.97% (inactive).

On to `CCN(CC)CCN(C(=O)c1ccc2c(c1)CCCC2)c1nc2ccc(C)cc2s1`, for which the inhibition was -8.88% (inactive).

For `CN(C)CCCN(C(=O)c1ccc2c(c1)CCCC2)c1nc2ccc(F)cc2s1`, the inhibition is 16.4% (inactive).

For the compound `CN(C)CCCN(C(=O)c1sc2ccccc2c1Cl)c1nc2ccc(F)cc2s1`, the inhibition was -7.99% (inactive).

For the compound `CN(C)CCCN(C(=O)C1=COCCO1)c1nc2ccc(Br)cc2s1`, the inhibition is -8.06% (inactive).

In the case of `Cc1cccc2sc(N(CCCN(C)C)C(=O)c3sc4ccccc4c3Cl)nc12`, the inhibition is -4.13% (inactive).

With `Cc1ccc(C(=O)N(CCCN(C)C)c2nc3ccc(Cl)cc3s2)cc1C`, the inhibition was 9.54% (inactive).

For the compound `Cc1cccc(Cl)c1OCCN1CCCC1`, the inhibition is -6.23% (inactive).

As for `O=C(NCCN1CCOCC1)/C(=C/c1ccc(Cl)cc1)NC(=O)c1ccccc1`, the inhibition is 0.05% (inactive).

Take `COc1cc(CCC(=O)OCC(=O)Nc2ccc(C)cc2Cl)cc(OC)c1OC`: the inhibition is -0.48% (inactive).

Turning to `Cc1ccc(S(=O)(=O)Nc2nncs2)cc1`, the inhibition is -8.26% (inactive).

Consider `CC(CCN1CCN=C1Nc1ccccc1)c1ccccc1` (centres undefined), for which the inhibition was 0.31% (inactive).

With `COc1ccccc1CNC(=O)CCC(=O)N1C[C@H]2C[C@@H](C1)c1cccc(=O)n1C2`, the inhibition is 0.48% (inactive).

`CCOCC(=O)Nc1nnc(SCCOC)s1`: the inhibition was -8.99% (inactive).

On to `O=C(CC(n1cncn1)C(Cl)(Cl)Cl)c1ccc([N+](=O)[O-])cc1` (centres undefined), for which the inhibition is -2.18% (inactive).

Take `CC(=O)NC(CC(=O)c1ccc([N+](=O)[O-])cc1)C(Cl)(Cl)Cl` (centres undefined): the inhibition was -10.7% (inactive).

Consider `O=C(CSC1=NC(=O)C(c2ccccc2)C(=O)N1)Nc1ccccc1[N+](=O)[O-]` (centres undefined), for which the inhibition was 0.46% (inactive).

For the compound `Cc1ccccc1-n1ncc2c1CC(C)(C)CC2NC(=O)C1CCC1` (centres undefined), the inhibition is 6.32% (inactive).

Take `N/C(=N\OC(=O)c1ccccc1)c1cccnc1`: the inhibition was -1.82% (inactive).

As to `N/C(=N\OC(=O)COc1ccc2ccccc2c1)c1cccnc1`, the inhibition is -4.96% (inactive).

With `N/C(=N\OS(=O)(=O)c1ccc(Cl)cc1)c1ccncc1`, the inhibition was -3.25% (inactive).

`N/C(=N\OS(=O)(=O)c1ccccc1)c1ccncc1`: the inhibition is 6.44% (inactive).

In the case of `N/C(=N\OC(=O)c1ccc(Cl)cc1)c1cccnc1`, the inhibition was 8.82% (inactive).

Turning to `N/C(=N\OS(=O)(=O)c1ccc2ccccc2c1)c1ccncc1`, the inhibition was 9.71% (inactive).

Consider `O=C(COC(=O)c1ccc([N+](=O)[O-])o1)Nc1cccc(S(=O)(=O)N2CCCCC2)c1`, for which the inhibition was 9.11% (inactive).

With `CC(=O)N(C)c1ccc(NS(=O)(=O)c2cc(Cl)ccc2Cl)cc1`, the inhibition is -11.6% (inactive).

Turning to `CCOC(=O)C1C(=O)C=C(c2cccs2)CC1c1ccccc1C` (centres undefined), the inhibition was -6.96% (inactive).

As for `CCCCOc1ccc(C(=O)N2CC(C)OC(C)C2)cc1` (centres undefined), the inhibition is -8.56% (inactive).

On to `CC1CN(C)C(C)CC1OC(=O)C(c1ccccc1)c1ccccc1` (centres undefined), for which the inhibition was -11.9% (inactive).

With `Cc1ccc(N2OC3C(=O)NC(=O)C3C2c2ccco2)cc1` (centres undefined), the inhibition was -16% (inactive).

With `O=C(Cn1nc(CNc2ccc(Cl)cc2)[n+]2c1CCCCC2)c1ccccc1`, the inhibition was -5.48% (inactive).

Consider `COc1ccc(C(=O)Cn2nc(CNc3ccc(Br)cc3)[n+]3c2CCCCC3)cc1`, for which the inhibition is 1.1% (inactive).

`COc1ccc(NCc2nn(CC(=O)c3ccc(Br)cc3)c3[n+]2CCCCC3)cc1`: the inhibition is 8.75% (inactive).

Turning to `Cc1ccc(C(C)C)c(OCc2nn(CC(=O)c3ccc(Cl)cc3)c3[n+]2CCCCC3)c1`, the inhibition was -26.5% (inactive).

With `COC(=O)CNC(c1ccccc1)c1cc(Cl)ccc1NC(=O)c1cccc(Cl)c1` (centres undefined), the inhibition was -1.38% (inactive).

Turning to `CCCCOc1ccc(Cc2cnc(N)nc2N)cc1`, the inhibition was -18.3% (inactive).

As to `COCc1cnc(C)nc1N`, the inhibition was -2.28% (inactive).

For the compound `COc1ccccc1OCc1nc2ccccc2n1C`, the inhibition was -1.73% (inactive).

With `O=C(NNC(=O)C(c1ccccc1)c1ccccc1)c1cccs1`, the inhibition is -3.78% (inactive).

For the compound `CN1CCN(c2ccc(NC(=O)c3ccc(-c4ccc(Cl)cc4)o3)cc2)CC1`, the inhibition is 14.7% (inactive).

Consider `CN1CCN(c2ccc(NC(=O)c3ccc(Br)o3)cc2)CC1`, for which the inhibition was -0.39% (inactive).
